Our source for the growth inhibition values is PubChem BioAssay (NCI).

The panel holds about 79,000 compounds, 15% with a hit somewhere; the sample as a whole holds those more often. Values without a mark were called inactive. Calls of active or inactive are those of the source. Cut-off read from the data, not from the text of the source: active = growth inhibition above about 70%; inactive = the rest.

The nature of assay [1]: NCI Yeast Anticancer Drug Screen. Data for the rad50 strain (AID 155).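 Note: 0% = growth of vehicle-only cultures of the same strain.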 As to conditions: S. cerevisiae rad50 strain growth inhibition, stronger effect = higher value. In a few lines:
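Genetically altered yeast (DNA repair pathway); compound treatment; growth inhibition vs vehicle ctrl.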

Assay [2] can be described thus: NCI Yeast Anticancer Drug Screen. Data for the mec2-1 strain (AID 157). As to conditions: S. cerevisiae mec2-1 strain, stronger effect = higher value. In a few lines: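 Each compound was tested on mec2-1 yeast, a strain altered in DNA damage repair or cell cycle control. Growth inhibition is reported relative to vehicle.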
The nature of assay [3]: NCI Yeast Anticancer Drug Screen. Data for the sgs1 mgt1 strain (AID 161).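 Note: 0% = growth of cultures given vehicle only.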 Conditions: S. cerevisiae sgs1 mgt1 strain, stronger effect = higher value. In a few lines:
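Test agents were incubated with a DNA-repair-mutant yeast strain. Growth was then read and compared against vehicle-treated controls.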

Assay [4] in a line: NCI Yeast Anticancer Drug Screen. Data for the cln2 rad14 strain (AID 165).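 Note: 0% = growth equal to vehicle treated cultures.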 Conditions: S. cerevisiae cln2 rad14 strain, stronger effect = higher value. In a few lines:
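Test compounds were added to cln2 rad14 yeast cultures; inhibition of growth was then determined by comparison with vehicle treatment.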

Assay [5] is described as follows: NCI Yeast Anticancer Drug Screen. Data for the bub3 strain (AID 167). As to conditions: S. cerevisiae bub3 mutant strain, stronger effect = higher value. In a few lines:
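Yeast carrying a defined mutation is treated with each compound, and growth is compared with that of vehicle-exposed cells to give inhibition.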

Assay [6] is described as follows: NCI Yeast Anticancer Drug Screen. Data for the mlh1 rad18 strain (AID 175). Conditions: S. cerevisiae mlh1 rad18 strain growth inhibition, stronger effect = higher value. A digest of the protocol: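 Inhibition values reflect reduced growth of mutant yeast versus vehicle-treated controls following compound exposure; the mutations affect DNA damage repair.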
[7] abbreviates: at 5.0 µM (retest, dose inferred, filed as 0.5).
[8] abbreviates: at 50.0 µM (retest, dose inferred, filed as 5.0).

`COc1ccc(-c2c(C#N)c(S)n(NS(=O)(=O)c3ccc(C)cc3)c(=O)c2C#N)cc1`: the growth inhibition in assay [1] (setting [7]) is 40%; in assay [1] (setting [8]), 89% (active); in assay [1] (at 50.0 µM), 28.8%; in assay [2] (setting [7]), 18%; in assay [2] (setting [8]), 88% (active); in assay [2] (at 50.0 µM), 69.1%. For the same compound, the growth inhibition in assay [3] (setting [7]) was 34%; in assay [3] (setting [8]), 97% (active); in assay [3] (at 50.0 µM) it was 61%; in assay [4] (setting [7]) it was 48%; in assay [4] (setting [8]) it was 64%; in assay [4] (at 50.0 µM), 20%. Besides, the growth inhibition is 58% in assay [5] (setting [7]); 95% (active) in assay [5] (setting [8]); 43.8% in assay [5] (at 50.0 µM); 27% in assay [6] (setting [7]); 69% in assay [6] (setting [8]); 71.5% (active) in assay [6] (at 50.0 µM).
As to `O=C(O)c1ccc2c(c1)CCCC2`, the growth inhibition in assay [1] (setting [7]) is -154%; in assay [1] (setting [8]), -116%; in assay [1] (at 50.0 µM) it was 16.2%; in assay [2] (setting [7]), -55%; in assay [2] (setting [8]), -53%; in assay [2] (at 50.0 µM) it was 6.3%. The growth inhibition in assay [3] (setting [7]) was -66%; in assay [3] (setting [8]) it was -58%; in assay [3] (at 50.0 µM), 9.5%; in assay [4] (setting [7]) it was -60%; in assay [4] (setting [8]), -61%; in assay [4] (at 50.0 µM), 52%. Moreover, the growth inhibition in assay [5] (setting [7]) was -75%; in assay [5] (setting [8]), -70%; in assay [5] (at 50.0 µM) it was -12.9%; in assay [6] (setting [7]) it was -143%; in assay [6] (setting [8]) it was -101%; in assay [6] (at 50.0 µM) it was 21.4%.
As for `O=C(C=P(c1ccccc1)(c1ccccc1)c1ccccc1)c1ccc(Cl)cc1`, the growth inhibition was 5% in assay [1] (setting [7]); 98% (active) in assay [1] (setting [8]); 98.8% (active) in assay [1] (at 50.0 µM); 12% in assay [2] (setting [7]); 99% (active) in assay [2] (setting [8]); 99.2% (active) in assay [2] (at 50.0 µM). The growth inhibition in assay [3] (setting [7]) is 19%; in assay [3] (setting [8]), 99% (active); in assay [3] (at 50.0 µM), 99% (active); in assay [4] (setting [7]) it was -10%; in assay [4] (setting [8]), 98% (active); in assay [4] (at 50.0 µM), 98.7% (active). Besides, the growth inhibition was 16% in assay [5] (setting [7]); 99% (active) in assay [5] (setting [8]); 98.5% (active) in assay [5] (at 50.0 µM); -16% in assay [6] (setting [7]); 99% (active) in assay [6] (setting [8]); 99% (active) in assay [6] (at 50.0 µM).
For the compound `CC(C)[CH2][Ge]([Cl])([Cl])[Cl]`, the growth inhibition was 1% in assay [1] (setting [7]); -8% in assay [1] (setting [8]); 98.5% (active) in assay [1] (at 50.0 µM); 2% in assay [2] (setting [7]); -2% in assay [2] (setting [8]); 98.8% (active) in assay [2] (at 50.0 µM). For the same compound, the growth inhibition in assay [3] (setting [7]) is 3%; in assay [3] (setting [8]), -15%; in assay [3] (at 50.0 µM), 98.7% (active); in assay [4] (setting [7]) it was -2%; in assay [4] (setting [8]), -14%; in assay [4] (at 50.0 µM), 98.5% (active). The growth inhibition in assay [5] (setting [7]) is 3%; in assay [5] (setting [8]), -3%; in assay [5] (at 50.0 µM), 99% (active); in assay [6] (setting [7]) it was 1%; in assay [6] (setting [8]) it was 1%; in assay [6] (at 50.0 µM), 99% (active).
In the case of `CCCCCCCCCCCCCCCCNCCCN(C)CCCN`, the growth inhibition in assay [1] (setting [7]) is -1%; in assay [1] (setting [8]), 98% (active); in assay [1] (at 50.0 µM), 88.5% (active); in assay [2] (setting [7]), -19%; in assay [2] (setting [8]) it was 98% (active); in assay [2] (at 50.0 µM), 93.5% (active). Also, the growth inhibition is 2% in assay [3] (setting [7]); 97% (active) in assay [3] (setting [8]); 93.3% (active) in assay [3] (at 50.0 µM); -26% in assay [4] (setting [7]); 97% (active) in assay [4] (setting [8]); 92% (active) in assay [4] (at 50.0 µM). Moreover, the growth inhibition in assay [5] (setting [7]) was -26%; in assay [5] (setting [8]), 97% (active); in assay [5] (at 50.0 µM), 92.4% (active); in assay [6] (setting [7]), -68%; in assay [6] (setting [8]) it was 97% (active); in assay [6] (at 50.0 µM), 90.3% (active).
For the compound `CC1(c2ccc(F)cc2)OC(=O)c2c1ccc1ccccc21` (configuration not stated), the growth inhibition in assay [1] (setting [7]) is -7%; in assay [1] (setting [8]), 68%; in assay [1] (at 50.0 µM), 56.2%; in assay [2] (setting [7]) it was -5%; in assay [2] (setting [8]) it was 78% (active); in assay [2] (at 50.0 µM) it was 42.8%. In addition, the growth inhibition in assay [3] (setting [7]) was 0%; in assay [3] (setting [8]) it was 81% (active); in assay [3] (at 50.0 µM) it was 56.5%; in assay [4] (setting [7]), -15%; in assay [4] (setting [8]), 70% (active); in assay [4] (at 50.0 µM) it was -2.35%. The growth inhibition is -6% in assay [5] (setting [7]); 88% (active) in assay [5] (setting [8]); 72.6% (active) in assay [5] (at 50.0 µM); -9% in assay [6] (setting [7]); 84% (active) in assay [6] (setting [8]); 29.5% in assay [6] (at 50.0 µM).
Take `Fc1cccc(CSc2n[nH]c(=S)c3nc[nH]c23)c1`: the growth inhibition in assay [1] (setting [7]) was 0%; in assay [1] (setting [8]), -3%; in assay [1] (at 50.0 µM), 9.9%; in assay [2] (setting [7]), -8%; in assay [2] (setting [8]), -1%; in assay [2] (at 50.0 µM), 10%. Also, the growth inhibition is -1% in assay [3] (setting [7]); -10% in assay [3] (setting [8]); 15.4% in assay [3] (at 50.0 µM); -7% in assay [4] (setting [7]); -14% in assay [4] (setting [8]); 40.8% in assay [4] (at 50.0 µM). Moreover, the growth inhibition is -2% in assay [5] (setting [7]); -3% in assay [5] (setting [8]); -3.85% in assay [5] (at 50.0 µM); -16% in assay [6] (setting [7]); -16% in assay [6] (setting [8]); 5.1% in assay [6] (at 50.0 µM).
As to `CC(=O)/C(=C\c1c(Cl)cccc1Cl)C(=O)CCN(C)C`, the growth inhibition in assay [1] (setting [7]) is 18%; in assay [1] (setting [8]), 99% (active); in assay [1] (at 50.0 µM) it was 75.8% (active); in assay [2] (setting [7]), 17%; in assay [2] (setting [8]), 99% (active); in assay [2] (at 50.0 µM), 70.5% (active). Also, the growth inhibition in assay [3] (setting [7]) was 8%; in assay [3] (setting [8]), 99% (active); in assay [3] (at 50.0 µM), 81.6% (active); in assay [4] (setting [7]), 25%; in assay [4] (setting [8]), 99% (active); in assay [4] (at 50.0 µM), 41.2%. Besides, the growth inhibition in assay [5] (setting [7]) was 27%; in assay [5] (setting [8]), 99% (active); in assay [5] (at 50.0 µM), 65.8%; in assay [6] (setting [7]) it was 16%; in assay [6] (setting [8]), 99% (active); in assay [6] (at 50.0 µM), 67.9%.
For the compound `CCOc1ccccc1NC(=O)/C(Cl)=C(\Cl)C(=O)O`, the growth inhibition in assay [1] (setting [7]) is 100% (active); in assay [1] (setting [8]) it was 99% (active); in assay [1] (at 50.0 µM), 99% (active); in assay [2] (setting [7]), 100% (active); in assay [2] (setting [8]), 100% (active); in assay [2] (at 50.0 µM) it was 98.3% (active). Further, the growth inhibition in assay [3] (setting [7]) was 100% (active); in assay [3] (setting [8]) it was 100% (active); in assay [3] (at 50.0 µM), 95.2% (active); in assay [4] (setting [7]), 100% (active); in assay [4] (setting [8]), 99% (active); in assay [4] (at 50.0 µM), 56.8%. The growth inhibition is 100% (active) in assay [5] (setting [7]); 100% (active) in assay [5] (setting [8]); 64.4% in assay [5] (at 50.0 µM); 100% (active) in assay [6] (setting [7]); 100% (active) in assay [6] (setting [8]); 76% (active) in assay [6] (at 50.0 µM).
